The source of these data is PubChem BioAssay AID1345085 (National Center for Advancing Translational Sciences (NCATS), 2018).

Records with an inconclusive call do not appear. Activity calls are given as the source filed them. The call rests on the fitted dose curve; in most records, active means well fitted cell-killing curve with a large enough effect; inconclusive means small, poorly fitted or top-dose-only effect, or effect the other way; inactive means no such curve, though single readings can be large or run the other way.
On the % scale 0 is the no-effect control and ±100 the full control effect; potency means the concentration at half of the fitted maximal effect.

This assay relates to Jar. Nature of the assay: Confirmatory qHTS for gynecologic anti-cancer compounds from libraries of approved drugs and bioactive compounds. Further: nearly all actives have a fitted effect of over 55% in size. The settings on record: gynecologic cancer cell panel viability, ATPlite luminescence, 48 h; series mostly up to 57.6 µM; activity change, negative = viability loss: at the top concentration. In outline: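 Cells (1,000/well) plated 16 h, then exposed 48 h at 37 °C to 11 concentrations (1:3) from 57.5 uM to 0.977 nM. Viability by ATPlite luminescence after 15 min; IC50 derived, with HEK 293T used for selectivity index.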
Take `Fc1cc(-c2cccc3ncc(-c4cnn(C5CCNCC5)c4)nc23)cc(F)c1CN1CCOCC1`: the Potency is 34.3 µM (active).

`Cc1cc(Nc2cc(N3CCN(C)CC3)nc(Sc3ccc(NC(=O)C4CC4)cc3)n2)n[nH]1`: the “activity change, negative = viability loss” value is -12.5% (inactive).

With `O=C1NC(=O)C(c2cnc3ccccn23)=C1c1cn2c3c(cccc13)CN(C(=O)N1CCOCC1)CC2`, the “activity change, negative = viability loss” value is -17.7% (inactive).

For `O=C(CCCCCCNC(=O)c1cnc(N(c2ccccc2)c2ccccc2)nc1)NO`, the Potency is 8.63 µM (active).

As for `Cc1ccc(NC(=O)c2ccc(CN3CCN(C)CC3)cc2)cc1Nc1nccc(-c2cccnc2)n1`, the “activity change, negative = viability loss” value was -3.28% (inactive).

Take `CCN1CCN(Cc2ccc(-c3cc4c(NC(C)c5ccccc5)ncnc4[nH]3)cc2)CC1` (stereo unspecified): the Potency is 21.7 µM (active).

In the case of `Cc1ccc(C(=O)Nc2ccc(CN3CCN(C)CC3)c(C(F)(F)F)c2)cc1C#Cc1cnc2cccnn12`, the Potency was 30.6 µM (active).

`Cc1cnc(Nc2ccc(OCCN3CCCC3)cc2)nc1Nc1cccc(S(=O)(=O)NC(C)(C)C)c1`: the Potency is 17.2 µM (active).

On to `NC(=O)c1cccc2cn(-c3ccc([C@@H]4CCCNC4)cc3)nc12`, for which the “activity change, negative = viability loss” value was 7.43% (inactive).

Consider `CCc1nc(C(N)=O)c(Nc2ccc(N3CCC(N4CCN(C)CC4)CC3)c(OC)c2)nc1NC1CCOCC1`, for which the Potency was 13.4 µM (active).

On to `CCN(CC)CCCC(C)Nc1ccnc2cc(Cl)ccc12` (stereo unspecified), for which the “activity change, negative = viability loss” value was 12.7% [at 19.5 µM] (inactive).

As to `Cc1cnc(Nc2ccc(F)cc2Cl)nc1-c1c[nH]c(C(=O)NC(CO)c2cccc(Cl)c2)c1` (stereo unspecified), the “activity change, negative = viability loss” value was -14% (inactive).

With `CNC(=O)c1ccccc1Nc1nc(Nc2ccc(N3CCOCC3)cc2OC)ncc1Cl`, the Potency was 19.3 µM (active).

`N=C(N)c1ccc(OCCCCCOc2ccc(C(=N)N)cc2)cc1`: the Potency is 5.44 µM (active).

For the molecule `C[C@@]1(C(=O)Nc2ccc(F)nc2)CCCN1c1nc(Nc2cc(C3CC3)[nH]n2)c2cccn2n1`, the Potency is 8.63 µM (active).

Consider `Oc1cn2c(n1)Nc1ccc(Cl)c(Cl)c1C2`, for which the “activity change, negative = viability loss” value was 17.7% [at 19.5 µM] (inactive).

With `O=C(c1ccc(/C=C/c2n[nH]c3ccccc23)cc1)N1CCNCC1`, the Potency was 30.6 µM (active).

`NS(=O)(=O)OC[C@@H]1C[C@@H](n2ccc3c(N[C@H]4CCc5ccccc54)ncnc32)C[C@@H]1O`: the “activity change, negative = viability loss” value was -26.3% (inactive).

Turning to `CN1C(=O)C(Cc2c[nH]c3ccccc23)NC1=S` (stereo unspecified), the “activity change, negative = viability loss” value is -8.95% [at 19.5 µM] (inactive).

Take `COC(=O)c1ccc2c(C(=Nc3ccc(N(C)C(=O)CN4CCN(C)CC4)cc3)c3ccccc3)c(O)[nH]c2c1`: the “activity change, negative = viability loss” value is -10.2% (inactive).

As to `CN1CCN(Cc2ccc(NC(=O)Nc3ccc(Oc4cc(NC(=O)C5CC5)ncn4)cc3)cc2C(F)(F)F)CC1`, the Potency is 19.3 µM (active).

For the molecule `Cc1ccc(C(=O)N(CCCN)C(c2nc3cc(Cl)ccc3c(=O)n2Cc2ccccc2)C(C)C)cc1` (stereo unspecified), the Potency was 0.0153 µM (active).

Regarding `CN1C2CCC1CC(OC(=O)[C@H](CO)c1ccccc1)C2` (stereo partly specified), the “activity change, negative = viability loss” value was -0.748% (inactive).

As to `S=c1nc[nH]c2nc[nH]c12`, the Potency was 13.7 µM (active).

On to `COCCOc1ccc2c(c1)ncn2-c1ccc2cccc(N3CCC(N)CC3)c2n1`, for which the “activity change, negative = viability loss” value is 12.2% (inactive).

`Cc1cc(Nc2nc(N[C@@H](C)c3ncc(F)cn3)ncc2Cl)n[nH]1`: the “activity change, negative = viability loss” value is 19.1% (inactive).

In the case of `Cc1nc(Nc2ncc(C(=O)Nc3c(C)cccc3Cl)s2)cc(N2CCN(CCO)CC2)n1`, the Potency was 21.7 µM (active).

`CN[C@@H](C)C(=O)N[C@H]1CN(C(=O)CC(C)C)CC[C@H]2CC[C@@H](C(=O)NC(c3ccccc3)c3ccccc3)N2C1=O`: the “activity change, negative = viability loss” value is 10.5% (inactive).

Turning to `Cc1ccc(C(=O)N(CCCN)C(c2oc3cc(Cl)ccc3c(=O)c2Cc2ccccc2)C(C)C)cc1` (stereo unspecified), the Potency is 0.0137 µM (active).

`COc1ccc(-c2ccc3c(N4CCOCC4C)nc(N4CCOCC4C)nc3n2)cc1CO` (stereo unspecified): the “activity change, negative = viability loss” value was 13.6% (inactive).

As for `Cc1cc(C(C)Nc2ccccc2C(=O)O)c2nc(N3CCOCC3)cc(=O)n2c1` (stereo unspecified), the Potency is 0.968 µM (active).

On to `COc1ccccc1N1CCN(CC(O)COc2cccc3ccccc23)CC1` (stereo unspecified), for which the “activity change, negative = viability loss” value is -22.6% (inactive).

In the case of `O=C(CCCCCCC(=O)Nc1ccccc1)NO`, the Potency was 3.85 µM (active).

Consider `c1nc2nc(Nc3ccc(N4CCOCC4)cc3)nc(NC3CCCCC3)c2[nH]1`, for which the Potency is 9.43 µM (active).

In the case of `C[C@]12CCC(=O)C=C1[C@@H]1C[C@@H]1[C@H]1[C@@H]3[C@@H]4C[C@@H]4[C@@]4(CCC(=O)O4)[C@@]3(C)CC[C@@H]12`, the “activity change, negative = viability loss” value was -5.53% (inactive).

As to `CC(C)(C(=O)NCC(F)(F)C(F)(F)F)C(=O)NC1C(=O)Nc2ccccc2-c2ccccc21` (stereo unspecified), the “activity change, negative = viability loss” value is 2.12% (inactive).
